# Assay outcomes as filed in PubChem BioAssay.
# Tb PFK inh: inhibitors of T. brucei phosphofructokinase | T. brucei PFK, ADP-Glo luminescence | AID 485367 | hit rate 0.17% among 330,000 | Potency, µM (doses to about 57.5 µM), actives largely listed as inhibitors; also: nearly all actives have a fitted effect of over 60% in size
# Target sequence (O15648 whole entry, looked up): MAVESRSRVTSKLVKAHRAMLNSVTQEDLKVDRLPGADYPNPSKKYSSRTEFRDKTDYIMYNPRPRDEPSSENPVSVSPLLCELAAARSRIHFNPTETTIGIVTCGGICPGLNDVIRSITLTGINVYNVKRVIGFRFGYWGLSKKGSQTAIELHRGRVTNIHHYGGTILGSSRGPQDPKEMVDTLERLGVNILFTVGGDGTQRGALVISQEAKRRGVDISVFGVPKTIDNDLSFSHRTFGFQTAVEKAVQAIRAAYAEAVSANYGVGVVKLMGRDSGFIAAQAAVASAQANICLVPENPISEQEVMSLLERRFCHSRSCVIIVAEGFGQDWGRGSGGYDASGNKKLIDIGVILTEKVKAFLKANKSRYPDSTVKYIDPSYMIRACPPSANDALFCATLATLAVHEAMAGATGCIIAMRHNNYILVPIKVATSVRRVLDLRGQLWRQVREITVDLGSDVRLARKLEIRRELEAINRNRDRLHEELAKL
#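 PFK 1.25 nM, F6P 0.5 mM, ATP 0.1 mM, 0.1 M TEA pH 8.0, 5 mM MgCl2, 0.01% Tween20, 0.1% BSA; 45 min RT. ADP-Glo readout. qHTS titration up to 57 uM; curves fitted, compounds curve-classed.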
# VDR inh: blocks the human vitamin D receptor; P11473; VDR-SRC2-3 peptide fluorescence polarization, 2 h; Potency, µM, actives largely listed as inhibitors; hit rate 0.93% among 400,000
#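 Compounds are added to VDR with labelled SRC2-3 coactivator peptide and held 2 h at room temperature. Inhibition of the VDR–peptide interaction is then read as a change in fluorescence polarization.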
# BRCA1 expr act: activators of BRCA1 expression | MCF7-BRCA1-FFLuc reporter, luminescence, 48 h; response scale: scaled: vehicle 0%, 10 µM genistein 100% | Potency, µM (series often up to 46.1 µM), usual class: activators | hit rate 1.1% among 380,000 | AID 624202; also: nearly all actives have a fitted effect of over 80% in size
#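 MCF7 cells carrying a BRCA1-firefly luciferase reporter (2000 cells/well, phenol-red free MEM) were attached for 2 h at 37 °C, then given compounds for 48 h. Luminescence was read 15 min after luciferase reagent; activity normalized to genistein (10 microM) and DMSO.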
# PLK1 PBD block: blocks phosphopeptide binding to human PLK1 polo-box domain; Plk1 PBD binding of FITC phosphopeptide, fluorescence polarization; Potency, µM, usual class: inhibitors; hit rate 2.8% among 360,000; also: series mostly up to about 57 µM; nearly all actives have a fitted effect of over 65% in size
# Hits are given with their value; - = inactive; ? = inconclusive; . = not tested or not shown; [ ] = remark or other dose. Only some compounds are listed: those with a hit (about 3.9% of all), similar ones and a draw of the others. Calls follow the shape of the dose curve; as a rule, active = well fitted curve in the direction sought with a large enough effect; inconclusive = small, poorly fitted or top-dose-only effect, or another doubt; inactive = no such curve, though single readings can be large; an effect the other way counts as inactive or inconclusive.
SMILES,Tb PFK inh,VDR inh,BRCA1 expr act,PLK1 PBD block
CCC(=O)Nc1nnc(S(=O)(=O)N(C)Cc2ccco2)s1,-,?,-,27µM
C#CCn1cc2c(c1-c1ccccc1)c(=O)n(C)c(=O)n2C,.,.,-,-
O=C(Cc1ccc(Br)cc1)NC1CCCc2ccccc21 (centres undefined),-,-,-,-
CCOC(=O)c1cnc2c(Cl)cc(Cl)cc2c1NCCCN1CCOCC1,-,-,-,13µM
CCOc1ccc(NC(=O)c2ccc(NC(=O)COC(=O)Cc3ccc(OC)cc3)cc2)cc1,-,-,4.5µM,-
Cc1ccc(C2=NS(=O)(=O)N(C)C(C(=O)NCc3cccs3)=C2)cc1,-,-,-,-
Oc1ccccc1C1C=C(c2ccc3c(c2)OCO3)NC(c2cccc(F)c2)N1 (centres undefined),.,?,-,.
CCc1cccc(C)c1NC(=O)Cn1cc2c(n1)CCCC2,.,-,.,.
CC(C)COc1ccc(C(=O)N(Cc2cccc(F)c2)C2CCS(=O)(=O)C2)cc1 (centres undefined),.,-,.,.
Cc1cc(C)c(-c2csc(Cc3nc(-c4cc5ccccc5oc4=O)cs3)n2)cc1C,-,?,-,27µM
O=C(Nc1ccc2nc3ccccc3nc2c1)c1ccc(Br)cc1,-,-,?,-
COC(=O)c1sccc1S(=O)(=O)N(CC(=O)NCc1ccc(C)cc1)c1ccc(C)c(C)c1,.,-,.,.
CC1CCCN(C(=O)c2sc3cc([N+](=O)[O-])ccc3c2Cl)C1 (centres undefined),-,-,-,-
Cc1cccc(COc2ccc(/C=N/NC(=O)c3nnn(-c4nonc4N)c3C)cc2)c1,-,?,-,21.2µM
COc1ccc(CNC(=O)c2ccc(C(C)(C)C)cc2)cc1,-,-,3.5µM,-
CCCSc1ncc(Cl)c(C(=O)Nc2ccc(S(=O)(=O)N(C)c3ccccc3)cc2)n1,.,-,.,.
Cc1ccc(C(=O)N2c3ccccc3CC2C)o1 (centres undefined),-,-,4µM,-
Cc1cc(OC(=O)c2ccccc2Cl)cc(=O)n1C,-,-,-,27µM
COc1ccc(N2CCN(C3(c4ccccc4)C(=O)c4ccccc4C3=O)CC2)cc1,.,-,.,.
NC(=O)c1ccc(NC(=S)NCc2ccco2)cc1,-,-,-,-
CN(C)c1cc(F)c(C=O)cc1F,.,.,-,.
O=C(N/N=C1\CCc2ccccc21)c1ccccc1O,-,-,-,-
CCCCN(CC)C(=O)/C=C/c1cccc([N+](=O)[O-])c1,-,-,-,27µM
Cc1nc2ccc(S(=O)(=O)NC(C(=O)N3CCC(C)CC3)C(C)C)cc2s1 (centres undefined),-,-,-,-
Cc1ccc(NC(CC(=O)c2ccccc2)C(=O)O)cc1Cl (centres undefined),-,?,-,23.8µM
SMILES,Tb PFK inh,VDR inh,BRCA1 expr act,PLK1 PBD block
CCc1cccc(NC(=O)C(CC(C)C)NS(=O)(=O)c2ccc3c(c2)oc(=O)n3C)c1 (centres undefined),.,-,.,.
Clc1ccccc1-c1nc2ccccc2[nH]1,-,-,?,-
O=C(CSc1nccn1-c1ncc(C(F)(F)F)cc1Cl)c1ccc(Cl)cc1,-,45µM,-,?
O=C(NCc1cccs1)c1cc2c(s1)CCCC2,-,-,13µM,-
COc1cc2sc3cc(NCCCN4CCOCC4)ccc3c(=O)c2cc1OC,-,-,?,-
CCOc1nc(C)ccc1-c1noc(-c2ccccn2)n1,-,-,-,-
COc1cc(C2Nc3ccccc3C(=O)N2c2ccc(Cl)cc2)c(Cl)cc1OCC(=O)O (centres undefined),-,-,2.8µM,-
COc1cccc(CN2CCC2(C)C(=O)Nc2cccc(Oc3ccccc3)c2)c1OC (centres undefined),.,.,-,-
CC(=O)c1c(C)[nH]c(C(=O)CN2CCN(S(=O)(=O)c3ccccc3)CC2)c1C,-,-,-,-
C/[N+]([O-])=C\CC(=O)c1ccc(-c2ccccc2)cc1,-,-,-,21µM
CCn1nc(C)c(Br)c1C(=O)Sc1ccccc1Cl,-,?,-,13.4µM
Cc1ccc(C)c(NC(=O)CCC(=O)N/N=C/c2cc([N+](=O)[O-])ccc2O)c1,-,-,-,38µM
COc1ccccc1-c1nc2ccccc2n(CC(C)C)c1=O,.,.,.,24µM
O=C(O)C1Nc2c(O)cccc2C2C=CCC12 (centres undefined),?,-,-,26.7µM
COC(=O)C1CCN(CC(=O)Nc2ccc3c(c2)OCCO3)CC1,-,-,-,-
COc1ccc(CSc2nnc(C)s2)cc1F,-,-,4.5µM,-
O=C(c1ccc(-c2ccccc2Cl)o1)N1CCC1,-,-,2.8µM,-
COCCn1c(=O)c2ccccc2c2ccccc2c1=O,-,-,-,-
COc1ccc(-c2nc3c(c(SCC(=O)N4CCCCC4)n2)Cc2cc(Cl)ccc2O3)cc1,.,89µM,.,.
CC(C)[C@H](NC(=O)c1ccccc1)C(=O)OCC(=O)c1ccc2c(c1)NC(=O)CO2,-,-,-,11µM
Cc1cc(C(=O)COC(=O)c2ccc(NC(=O)CC#N)cc2)c(C)n1C1CC1,-,-,4.5µM,-
CCSc1ncc(Cl)c(C(=O)Nc2ccc(S(N)(=O)=O)cc2)n1,-,-,-,-
O=C(O)C1Nc2ccc(Br)cc2C2C=CCC12 (centres undefined),?,?,-,5.32µM
COc1ccc(C2CC(c3ccc(C)o3)=NN2C(C)=O)cc1 (centres undefined),-,-,6.3µM,-
COc1ccccc1NC(=O)Cn1c(=O)n(CC(=O)NCc2ccccc2Cl)c(=O)c2sccc21,.,-,.,.
SMILES,Tb PFK inh,VDR inh,BRCA1 expr act,PLK1 PBD block
C[C@@H]1CN([C@@H](C)CO)C(=O)CCCn2nncc2CO[C@@H]1CN(C)C(=O)Nc1ccc(N2CCN(C)CC2)cc1,.,.,-,-
COc1ccc(OC)c(NC(=O)CSc2nc3ccccc3c(=O)n2CCC(=O)NC2CCCCC2)c1,.,-,.,.
COC1CCC2(C)C(=CCC3C4CC(O)CC4(C)CCC32)C1 (centres undefined),.,-,-,-
Cc1ccc(-c2nn(-c3ccccc3)cc2C=C2SC(=S)N(CCS(=O)(=O)O)C2=O)cc1,.,.,-,10.6µM
Brc1ccc(-c2nnc(-c3cccnc3)o2)cc1,.,-,4.5µM,-
CC(C)(C)c1ccc(C(=O)C[n+]2cc(Br)cc(Br)c2)cc1,.,.,-,.
S=C(c1nc2ccccc2[nH]1)N1CCOCC1,-,?,-,24µM
O=C(c1ccccc1Br)N1CCc2c([nH]c3ccccc23)C1,-,-,-,-
CCOc1ccc(NC(=O)CCC(=O)c2ccc(OC)cc2)cc1,-,-,-,-
N#CC1(NC(=O)COC(=O)c2cc(O)c3ccccc3c2O)CCCCC1,-,45µM,-,6.7µM
OCCc1ccc(NCCc2cccs2)cc1,.,.,8.91µM,-
Cc1c(NC2=C(Cl)C(=O)N(c3ccccc3)C2=O)c(=O)n(-c2ccccc2)n1C,-,?,-,26.7µM
CC(C)C(c1nnnn1Cc1cccs1)N1CCN(C(=O)c2ccco2)CC1 (centres undefined),-,-,-,19µM
COc1ccc(CC(=O)N[C@@H](C)C(=O)N2CCC3(CC2)NCCc2[nH]cnc23)cc1,-,-,-,-
Cc1ccc(C(=O)NCC(=O)Nc2cc(C)ccn2)cc1,-,?,-,-
COc1ccc(C2=NN(C(=O)CCC(=O)O)C(c3ccc(OC)cc3)C2)cc1 (centres undefined),-,-,-,-
